# PubChem BioAssay AID1259417 (TB Discovery Research, Infectious Disease Research Institute, 2018)
# The campaign covered roughly 1,100 compounds. About 760 (69%) were called active. No rule for the calls is given here. So high a share suggests a set chosen from earlier hits. This is one part of the list.
# Assay: M. tuberculosis growth inhibition, HTS (AID 1259417);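 also: bacteria grown with compound for 5 days at 37 °C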
# Conditions: stronger effect = higher value, concentration not given here
# [1] = M. tuberculosis DsRed fluorescence growth inhibition
# [2] = M. tuberculosis growth inhibition
Compound,inhibition [1],inhibition [2] [%]
Cc1ccc(CN=c2c([N+](=O)[O-])nn(-c3cccc(Cl)c3)n2O)cc1,99.8% (active),100
COc1cccc(NC(=O)c2c(NC(=O)c3cccnc3)sc3c2CCC3)c1,92.4% (active),95.5
O=C(Nc1nnc(-c2ccc3c(c2)CCCC3)o1)c1cc(Cl)sc1Cl,52.2% (active),48.6
O=C(CSc1nc2cc(Cl)ccc2o1)NCCc1ccccc1,85.8% (active),53
CCOc1ccc(NC(=O)CSc2nnc(-c3ccccc3Cl)o2)cc1,13.5% (inactive),-1.29
COc1ccc(Cc2nnc(SCC(=O)Nc3ccc(C(C)C)cc3)o2)cc1,6.85% (inactive),9.66
CN1CCC(O)(c2cccs2)C(C(=O)c2cccs2)C1 (stereo not given),100% (active),98.7
COC(=O)c1c(NC(=O)c2cc(OC)cc(OC)c2)sc2c1C(C(=O)OC)CC2 (stereo not given),-0.558% (inactive),-13.8
CCc1cccc2sc(N(CCCn3ccnc3)C(=O)C=Cc3cccs3)nc12,97.8% (active),99.1
CCOC(=O)COc1ccc2c(C)c(-c3ccc(OC)c(OC)c3)c(=O)oc2c1,10.3% (active),36.5
O=C(CSc1nnc(Cc2ccccc2)o1)Nc1ccc2c(c1)OCO2,5.38% (inactive),-1.39
COc1ccc(C2=CC(c3c(C)nn(-c4ccccc4)c3Cl)n3nnnc3N2)cc1OC (stereo not given),99.1% (active),93.4
O=C(c1cccc(Cl)c1)N1N=C(c2ccc(Cl)cc2)CC1(O)C(F)(F)F (stereo not given),7.75% (inactive),23.1
NC(=O)c1c(NC(=O)c2cc3ccccc3oc2=O)sc2c1CCCCCC2,3.53% (inactive),-10.8
O=C(NCc1cccs1)c1cc2n(n1)C(C(F)(F)F)CC(c1ccc3c(c1)OCO3)N2 (stereo not given),2.08% (inactive),-5.24
O=C(Nc1nnc(-c2ccccc2Cl)o1)c1ccco1,-3.23% (inactive),-7.63
O=C(Oc1cccc2cccnc12)c1ccco1,101% (active),99.7
CC(C)=CCN1CCN(CCC2=C(C)CCCC2(C)C)CC1CCO (stereo not given),-2.34% (inactive),-26.9
COc1cccc(C=NNc2nc(=O)[nH]nc2C)c1O,91.7% (active),94.9
COc1cc2c(cc1NC(=O)Nc1ccc(Cl)cc1)oc1ccccc12,0.315% (inactive),-15.8
CCOC(=O)COc1ccc2c(=O)c(-c3ccccc3Cl)c(C)oc2c1C,41.3% (active),87.5
CSc1ccc2nc(Nc3nc4ccc(NC(C)=O)cc4s3)sc2c1,2.19% (inactive),1.87
Cc1ccc(OCCN2CCN(c3nc(NCc4ccccc4)c4ccccc4n3)CC2)cc1,-1.14% (inactive),-0.136
Clc1ccc(-c2nnc(SCc3ccon3)o2)c(Cl)c1,82.2% (active),64.9
O=C(Nc1nnc(-c2cc(Cl)ccc2Cl)o1)c1ccc(Br)s1,96.9% (active),95.6
